A word on the AC50: it is the concentration giving half of the maximal activity seen.

Experimental findings from PubChem BioAssay (EPA / NIEHS) are described below.

The subject of one assay is TTR (gene 7276). Kind of assay: CCTE_GLTED_hTTR_0.125uM: CCTE's human Transthyretin (hTTR) Inhibition Assay, with 0.125uM TTR, Great Lakes Toxicology and Ecology Division (GLTED) Lab (AID 2284431).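 Further: hits lower the fluorescence signal relative to DMSO baseline.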 An outline of the steps: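 Fluorescence (380 ex, 475 em) reported the ANSA probe remaining bound to 0.125uM human transthyretin. Chemicals were incubated with the protein for 2 hours; activity was scored as loss of signal against DMSO negative control.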

Assay [1] is described as follows: CCTE_Deisenroth_DEVTOX-GLR_Pluri_CellCount: Viability Assessment in CCTE's DevTox GLR-Pluri Assay Evaluation of Total Cell Counts, Deisenroth Lab (AID 2284430). In a few lines:
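RUES2-GLR human pluripotent cells, seeded 24 h, then differentiated 48 h with two chemical exposures 24 h apart; 10-point series 1 nM - 200 uM. Fixed, nuclear-stained, imaged (5 fields/well); nuclei count as % change vs 0.2% DMSO.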

Molecules are shown by their SMILES. Activity calls are given as the source filed them. How the source made its calls: active means hit-call score of the fitted dose curve at least 0.9, where 1 is the maximum; inactive means score below 0.9.

As to `Fc1ccc(Oc2ccnc3cc(Cl)cc(Cl)c23)cc1`, in the assay on TTR (gene 7276), the AC50 was 2.74 µM (active).

Take `CCCN(CCC)c1c([N+](=O)[O-])cc(S(N)(=O)=O)cc1[N+](=O)[O-]`: the AC50 in the assay with TTR (gene 7276) is 9.88 µM (active).

`Oc1ccccc1-c1ccccc1`: the half-maximal activity concentration (AC50) in the assay on TTR (gene 7276) is 14.2 µM (active).

For the compound `CCON=C(CC)C1=C(O)CC(c2c(C)cc(C)cc2C)CC1=O` (stereo unspecified), the AC50 in the assay on TTR (gene 7276) was 9.92 µM (active).

Turning to `Cc1cc(Cl)ccc1OCC(=O)O`, the AC50 in the assay on TTR (gene 7276) is 22.1 µM (active).

As for `C=CC1(C)OC(=O)N(c2cc(Cl)cc(Cl)c2)C1=O` (stereo unspecified), the AC50 in the assay with TTR (gene 7276) is 1.68 µM (active).

In the case of `COP(=S)(OC)Oc1nc(Cl)c(Cl)cc1Cl`, the AC50 in the assay on TTR (gene 7276) is 0.274 µM (active).

With `COC(=O)C(C)Oc1ccc(Oc2ccc(Cl)cc2Cl)cc1` (stereo unspecified), the AC50 in the assay on TTR (gene 7276) is 1.12 µM (active).

Consider `O=C(O)COc1nc(Cl)c(Cl)cc1Cl`, for which, in the assay on TTR (gene 7276), the AC50 was 6.69 µM (active).

For the compound `Cc1ccc(-c2c(Cl)nc(C#N)n2S(=O)(=O)N(C)C)cc1`, the AC50 in the assay on TTR (gene 7276) was 0.0946 µM (active).

Regarding `COC(=O)c1ccccc1C(=O)OC`, the compound was called inactive in assay [1].
